# Source: publication PMC11062922 (Nature Chemical Biology, 2023)
# Where two headings read alike, the source gives them in different places.
# Key:
# [1] = system: IRAK4; conditions: read-out: apparent Kd, n = 1
# [2] = system: LATS1; conditions: read-out: apparent Kd, n = 1
substance,measurement,setting,value
Lestaurtinib,potency estimated from few doses,"[1]; compound concentrations:100 nM and 1000 nM (sheet 'Lestaurtinib' of Supplementary Table 1),run:Lestaurtinib_03252_R1,Plate:MR032",95.9 nM
same,potency estimated from few doses,"[1]; compound concentrations:100 nM and 1000 nM (sheet 'Lestaurtinib' of Supplementary Table 1),run:Lestaurtinib_03260_R2,Plate:MR033",132 nM
same,potency estimated from few doses,"[1]; compound concentrations:100 nM and 1000 nM (sheet 'Lestaurtinib' of Supplementary Table 1),run:Lestaurtinib_03260_R3,Plate:MR033",85.1 nM
same,potency estimated from few doses,"[2]; compound concentrations:100 nM and 1000 nM (sheet 'Lestaurtinib' of Supplementary Table 1),run:Lestaurtinib_02339_R1,Plate:MR001",27.8 nM
same,potency estimated from few doses,"[2]; compound concentrations:100 nM and 1000 nM (sheet 'Lestaurtinib' of Supplementary Table 1),run:Lestaurtinib_02339_R2,Plate:MR001",31.4 nM
same,potency estimated from few doses,"[2]; compound concentrations:100 nM and 1000 nM (sheet 'Lestaurtinib' of Supplementary Table 1),run:Lestaurtinib_02339_R3,Plate:MR001",37.3 nM
same,potency estimated from few doses,"[2]; compound concentrations:100 nM and 1000 nM (sheet 'Lestaurtinib' of Supplementary Table 1),run:Lestaurtinib_02364_R2,Plate:MR002",22.6 nM
same,potency estimated from few doses,"[2]; compound concentrations:100 nM and 1000 nM (sheet 'Lestaurtinib' of Supplementary Table 1),run:Lestaurtinib_02364_R3,Plate:MR002",44.1 nM
same,potency estimated from few doses,"[2]; compound concentrations:100 nM and 1000 nM (sheet 'Lestaurtinib' of Supplementary Table 1),run:Lestaurtinib_02367_R1,Plate:MR003",27.8 nM
same,potency estimated from few doses,"[2]; compound concentrations:100 nM and 1000 nM (sheet 'Lestaurtinib' of Supplementary Table 1),run:Lestaurtinib_02367_R2,Plate:MR003",40.3 nM
same,potency estimated from few doses,"[2]; compound concentrations:100 nM and 1000 nM (sheet 'Lestaurtinib' of Supplementary Table 1),run:Lestaurtinib_02367_R3,Plate:MR003",22.1 nM
same,potency estimated from few doses,"[2]; compound concentrations:100 nM and 1000 nM (sheet 'Lestaurtinib' of Supplementary Table 1),run:Lestaurtinib_02381_R1,Plate:MR004",27 nM
same,potency estimated from few doses,"[2]; compound concentrations:100 nM and 1000 nM (sheet 'Lestaurtinib' of Supplementary Table 1),run:Lestaurtinib_02407_R1,Plate:MR005",39.5 nM
same,potency estimated from few doses,"[2]; compound concentrations:100 nM and 1000 nM (sheet 'Lestaurtinib' of Supplementary Table 1),run:Lestaurtinib_02407_R2,Plate:MR005",27.7 nM
same,potency estimated from few doses,"[2]; compound concentrations:100 nM and 1000 nM (sheet 'Lestaurtinib' of Supplementary Table 1),run:Lestaurtinib_02422_R1,Plate:MR006",34.2 nM
same,potency estimated from few doses,"[2]; compound concentrations:100 nM and 1000 nM (sheet 'Lestaurtinib' of Supplementary Table 1),run:Lestaurtinib_02422_R3,Plate:MR006",34.2 nM
same,potency estimated from few doses,"[2]; compound concentrations:100 nM and 1000 nM (sheet 'Lestaurtinib' of Supplementary Table 1),run:Lestaurtinib_02437_R1,Plate:MR007",35 nM
same,potency estimated from few doses,"[2]; compound concentrations:100 nM and 1000 nM (sheet 'Lestaurtinib' of Supplementary Table 1),run:Lestaurtinib_02437_R2,Plate:MR007",27 nM
same,potency estimated from few doses,"[2]; compound concentrations:100 nM and 1000 nM (sheet 'Lestaurtinib' of Supplementary Table 1),run:Lestaurtinib_02437_R3,Plate:MR007",0.206 nM
same,potency estimated from few doses,"[2]; compound concentrations:100 nM and 1000 nM (sheet 'Lestaurtinib' of Supplementary Table 1),run:Lestaurtinib_02438_R3,Plate:MR008",29 nM
same,potency estimated from few doses,"[2]; compound concentrations:100 nM and 1000 nM (sheet 'Lestaurtinib' of Supplementary Table 1),run:Lestaurtinib_02443_R2,Plate:MR009",30.6 nM
same,potency estimated from few doses,"[2]; compound concentrations:100 nM and 1000 nM (sheet 'Lestaurtinib' of Supplementary Table 1),run:Lestaurtinib_02443_R3,Plate:MR009",38.6 nM
same,potency estimated from few doses,"[2]; compound concentrations:100 nM and 1000 nM (sheet 'Lestaurtinib' of Supplementary Table 1),run:Lestaurtinib_02482_R1,Plate:MR011",38.1 nM
same,potency estimated from few doses,"[2]; compound concentrations:100 nM and 1000 nM (sheet 'Lestaurtinib' of Supplementary Table 1),run:Lestaurtinib_02482_R2,Plate:MR011",32.7 nM
same,potency estimated from few doses,"[2]; compound concentrations:100 nM and 1000 nM (sheet 'Lestaurtinib' of Supplementary Table 1),run:Lestaurtinib_02482_R3,Plate:MR011",46 nM
same,potency estimated from few doses,"[2]; compound concentrations:100 nM and 1000 nM (sheet 'Lestaurtinib' of Supplementary Table 1),run:Lestaurtinib_02572_R1,Plate:MR015",18 nM
same,potency estimated from few doses,"[2]; compound concentrations:100 nM and 1000 nM (sheet 'Lestaurtinib' of Supplementary Table 1),run:Lestaurtinib_02572_R2,Plate:MR015",23.5 nM
same,potency estimated from few doses,"[2]; compound concentrations:100 nM and 1000 nM (sheet 'Lestaurtinib' of Supplementary Table 1),run:Lestaurtinib_02572_R3,Plate:MR015",22.5 nM
same,potency estimated from few doses,"[2]; compound concentrations:100 nM and 1000 nM (sheet 'Lestaurtinib' of Supplementary Table 1),run:Lestaurtinib_02577_R1,Plate:MR016",36.6 nM
same,potency estimated from few doses,"[2]; compound concentrations:100 nM and 1000 nM (sheet 'Lestaurtinib' of Supplementary Table 1),run:Lestaurtinib_02577_R2,Plate:MR016",51.4 nM
same,potency estimated from few doses,"[2]; compound concentrations:100 nM and 1000 nM (sheet 'Lestaurtinib' of Supplementary Table 1),run:Lestaurtinib_02577_R3,Plate:MR016",63.8 nM
same,potency estimated from few doses,"[2]; compound concentrations:100 nM and 1000 nM (sheet 'Lestaurtinib' of Supplementary Table 1),run:Lestaurtinib_02584_R2,Plate:MR017",50.1 nM
same,potency estimated from few doses,"[2]; compound concentrations:100 nM and 1000 nM (sheet 'Lestaurtinib' of Supplementary Table 1),run:Lestaurtinib_02584_R3,Plate:MR017",45.2 nM
same,potency estimated from few doses,"[2]; compound concentrations:100 nM and 1000 nM (sheet 'Lestaurtinib' of Supplementary Table 1),run:Lestaurtinib_02601_R2,Plate:MR018",79.1 nM
same,potency estimated from few doses,"[2]; compound concentrations:100 nM and 1000 nM (sheet 'Lestaurtinib' of Supplementary Table 1),run:Lestaurtinib_02601_R3,Plate:MR018",55.9 nM
same,potency estimated from few doses,"[2]; compound concentrations:100 nM and 1000 nM (sheet 'Lestaurtinib' of Supplementary Table 1),run:Lestaurtinib_02606_R1,Plate:MR019",39.1 nM
same,potency estimated from few doses,"[2]; compound concentrations:100 nM and 1000 nM (sheet 'Lestaurtinib' of Supplementary Table 1),run:Lestaurtinib_02606_R2,Plate:MR019",35.8 nM
